D3 ag – agonists of human D3 dopamine receptor; P35462; D3R DiscoveRx beta-arrestin cells, luminescence, 90 min; max activation, %; 0.58% of 410,000 active; AID 652048; in the data active = max activation above about 30%; note: 0% is about no effect
Target sequence (P35462 whole entry, looked up): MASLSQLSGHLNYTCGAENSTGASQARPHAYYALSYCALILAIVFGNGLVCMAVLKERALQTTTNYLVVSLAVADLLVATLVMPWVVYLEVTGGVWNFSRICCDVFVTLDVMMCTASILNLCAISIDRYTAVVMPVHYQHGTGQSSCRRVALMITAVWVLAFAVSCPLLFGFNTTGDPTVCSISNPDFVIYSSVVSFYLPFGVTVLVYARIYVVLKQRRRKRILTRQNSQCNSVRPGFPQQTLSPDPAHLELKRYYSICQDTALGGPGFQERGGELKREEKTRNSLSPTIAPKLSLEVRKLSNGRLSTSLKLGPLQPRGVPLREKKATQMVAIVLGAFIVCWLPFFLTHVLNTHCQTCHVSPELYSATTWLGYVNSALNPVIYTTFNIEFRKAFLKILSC
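Cells at 1500/well, incubated overnight, then treated with pinned compounds (dopamine as control) for 90 min at 37 degrees C. DiscoveRx reagent added for 30 - 60 minutes at room temperature; luminescence read.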
D3 antag – blocks the human D3 dopamine receptor | P35462 | D3R cells, DiscoveRx beta-arrestin luminescence, antagonist mode; hits give low values | max response, negative = inhibition, % | 2.5% of 360,000 active; in the data active = max response below about -50%; inconclusive = no clear call, values can overlap the other calls; note: % is set by controls: 0 for no effect and ±100 for the full control effect
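Cells expressing the human receptor were seeded at 1500 cells/well, incubated overnight at 37 degrees C in 5% CO2, then exposed to library compounds with dopamine controls for 90 minutes at 37 degrees C before luminescent detection.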
KB-3-1 tox – KB-3-1 parental cell cytotoxicity; KB-3-1 viability, CellTiter-Glo ATP luminescence, 72 h; Potency, µM (highest dose often 46.1 µM), usual class: cytotoxic; 1.4% of 400,000 active; note: potency is the fitted concentration of half-maximal effect; % is set by controls: 0 for no effect and ±100 for the full control effect; nearly all actives have a fitted effect of over 60% in size
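Using CellTiter-Glo luminescence, growth of non-resistant KB-3-1 adenocarcinoma cells is assessed 72 h after pin-tool compound addition at 37 °C. Normalized responses across the concentration series yield fitted curves.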
MCF10A rerep – induces DNA re-replication in MCF 10a normal breast cells | MCF 10A DNA re-replication, Hoechst nuclear intensity, 48 h | Potency, µM (series often up to 46.1 µM), without a hit: at the highest dose activity, positive = re-replication, most hits filed as activators | 2.9% of 350,000 active; note: potency is the fitted concentration of half-maximal effect; % of control where 0% means no effect; nearly all actives have a fitted effect of over 50% in size
KB-V1 MDR tox – kills drug-selected multidrug resistant KB-V1 cells. Potency, µM (titrated, usually from 46.1 µM), hits mostly cytotoxic. KB-V1 MDR cells viability, CellTiter-Glo, 72 h. 3.4% of 400,000 active; note: potency is the fitted concentration of half-maximal effect; % is set by controls: 0 for no effect and ±100 for the full control effect; nearly all actives have a fitted effect of over 60% in size
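Luminescent ATP read-out (CellTiter-Glo, 10 min) measures survival of drug-selected KB-V1 MDR cells after 72 h, 37 degrees C compound exposure. Medium: phenol-red-free DMEM, 10% FBS. Values from fitted concentration-response curves.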
SW480 rerep – inducers of DNA re-replication in SW480 colon cancer cells; SW480 DNA re-replication, Hoechst DNA content imaging, 48 h; Potency, µM (highest dose often 46.1 µM), for inactives: at the highest dose re-replication activation, hits mostly activators; 1.8% of 340,000 active; note: potency is the fitted concentration of half-maximal effect; % of control where 0% means no effect; nearly all actives have a fitted effect of over 55% in size
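SW480 cells exposed to compounds for 48 hr at 37 C, 5% CO2, then Hoechst-stained 40 min. Nuclear DNA content imaged by fluorescence scanning (405 nm excitation, 500-530 nm emission); re-replication scored as increased high-intensity nuclei.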
The depositor's hits bear a star; ! = a repeat was not active; [ ] = dose if it differs, or a comment. Sampled rows, rich in hits. Any-hit rate of the full collection: about 8.9%. Unless noted, calls come from the whole dose curve; as a rule, active = well fitted curve in the direction sought with a large enough effect; inconclusive = small, poorly fitted or top-dose-only effect, or another doubt; inactive = no such curve, though single readings can be large; an effect the other way counts as inactive or inconclusive.

Screening O=C(Nc1ccc(Cn2nnc3ccccc32)cc1)c1ccco1 returned D3 ag -5.6, D3 antag 15.1, KB-3-1 tox 16.4µM*, MCF10A rerep 22.6%, KB-V1 MDR tox 16.4µM* and SW480 rerep -8.6%.
`CCOC(=O)c1ccc(OCCN2C[C@H](O)[C@@H](O)[C@H](O)[C@H]2CO)cc1` gave D3 ag -6.4.
For COc1cc(C(CCN2CCOCC2)c2c(OC)cc(OC)c3c2OC(=O)CC3c2ccc(N(C)C)cc2)cc(OC)c1OC (stereo not drawn) the results were D3 ag -34.0, D3 antag -6.2, KB-3-1 tox inactive, MCF10A rerep inconclusive, KB-V1 MDR tox inactive and SW480 rerep 2.6%[9.22 µM].
For COc1cc(S(=O)(=O)N2CCC(C(N)=O)CC2)c(C)cc1C the results were D3 ag -15.5, D3 antag -103.5*, KB-3-1 tox inactive, MCF10A rerep -4.3%, KB-V1 MDR tox inactive and SW480 rerep -7.7%.
Screening Clc1cc(Br)ccc1OCCN1CCOCC1 returned D3 ag -14.6, D3 antag inconclusive, KB-3-1 tox inactive, MCF10A rerep -0.5%, KB-V1 MDR tox inconclusive and SW480 rerep 3.1%.
COc1cc(/C=C/c2ccc3cccc(OC)c3n2)c(OC(C)=O)c([N+](=O)[O-])c1 was read as D3 ag -8.9, D3 antag -53.0*, KB-3-1 tox inconclusive, MCF10A rerep 6.51µM*, KB-V1 MDR tox inconclusive and SW480 rerep inconclusive.
OCCNc1nc(SCc2ccccc2)nc2sc3c(c12)CCC3 was read as D3 ag -1.9, D3 antag 15.3, KB-3-1 tox inactive, MCF10A rerep inconclusive, KB-V1 MDR tox 7.31µM* and SW480 rerep -10.3%.
`CC(/C=N/NC(=O)CSc1nc2ccccc2n1C)=C\c1ccco1` gave D3 ag 1.1, D3 antag -1.9, KB-3-1 tox inactive, MCF10A rerep 20.6µM*, KB-V1 MDR tox inconclusive and SW480 rerep inconclusive.
CC(C)(C)c1ccc(OCC(=O)N/N=C/c2cc(Br)ccc2OC(=O)c2ccco2)cc1 was read as D3 ag 2.6, D3 antag -9.0, KB-3-1 tox inconclusive, MCF10A rerep 2.5%, KB-V1 MDR tox 7.31µM* and SW480 rerep 12.7%.
CCCCCc1cc(=O)oc2c(C(CCN3CCCC(C)C3)c3ccc(N(C)C)cc3)c(OC)cc(OC)c12 (stereo not drawn) was read as D3 ag -63.7, D3 antag -19.6, KB-3-1 tox inactive, MCF10A rerep 10.8%, KB-V1 MDR tox inconclusive and SW480 rerep 4.3%.
`O=C(COC(=O)c1ccccc1O)Nc1ccc(N2CCOCC2)cc1` gave D3 ag -6.0, D3 antag -14.6, KB-3-1 tox inactive, MCF10A rerep -1.9%, KB-V1 MDR tox inactive and SW480 rerep inconclusive.
Cc1c(C(=O)NCc2ccccc2Cl)sc2nc3n(c(=O)c12)CCCCC3 was read as D3 ag 2.3, KB-3-1 tox inactive and KB-V1 MDR tox inactive.
`CN1C/C(=C/c2cccnc2)C(=O)/C(=C/c2cccnc2)C1` gave D3 ag -7.6, D3 antag -55.3*, KB-3-1 tox inconclusive, MCF10A rerep 14.6µM*, KB-V1 MDR tox 14.6µM* and SW480 rerep inconclusive.
`CC(C)CC(=O)NC(=S)Nc1cc(C(F)(F)F)ccc1N1CCOCC1` gave D3 ag -2.4, D3 antag -9.5, KB-3-1 tox inactive, MCF10A rerep 1.8%, KB-V1 MDR tox 18.4µM* and SW480 rerep inconclusive.
Screening Cc1ccccc1OCCC(=O)NNC(=O)COc1cccc(F)c1 returned D3 ag -17.6, D3 antag -12.3, MCF10A rerep inconclusive and SW480 rerep -11.7%.
For O=C1C=C(c2ccc(CO)cc2)C[C@@H](c2ccc3c(c2)OCO3)C1 the results were D3 ag -26.7, D3 antag -50.8*, KB-3-1 tox inactive, MCF10A rerep 0.581µM*, KB-V1 MDR tox inactive and SW480 rerep -20.8%.
Screening C/C(=N/NC(N)=S)c1ccc(Br)s1 returned D3 ag -3.3, D3 antag -10.8, KB-3-1 tox inconclusive, MCF10A rerep -0.2%, KB-V1 MDR tox 8.2µM* and SW480 rerep inconclusive.
For Cc1cccc(Nc2ncnc3c2cnn3C)c1 the results were D3 ag 0.7, D3 antag 2.3, KB-3-1 tox inactive, MCF10A rerep 6.9%, KB-V1 MDR tox inactive and SW480 rerep -10.5%.
Screening CC(C)(C)[C@@H]1CCC(=O)N(CC[C@H](N=[N+]=[N-])c2ccccc2)CC1 returned D3 ag 7.9, D3 antag 21.3, KB-3-1 tox inactive, MCF10A rerep 20.6µM*, KB-V1 MDR tox 20.6µM*! and SW480 rerep -1.0%.
`CC(C)Cn1cc(C(=O)N2CCN(c3cccc(Cl)c3)CC2)c2c3ccccc3n(C)c2c1=O` gave D3 ag -16.7, KB-3-1 tox inconclusive and KB-V1 MDR tox inactive.
NC(=O)C1CCN(c2nnc(-c3ccc4c(c3)OCCCO4)s2)CC1 was read as KB-3-1 tox inactive and KB-V1 MDR tox inactive.
Screening CCCNC(=O)CNC(=O)c1ccc(C#N)cc1 returned D3 ag 13.8, D3 antag -19.1, KB-3-1 tox inactive, MCF10A rerep -7.7%, KB-V1 MDR tox inconclusive and SW480 rerep -40.5%.
`O=C(CN1C(=O)CCSc2ccc(S(=O)(=O)N3CCCC3)cc21)Nc1cccc(Cl)c1` gave D3 ag -12.1.
For O=C(N/N=C/c1ccc([N+](=O)[O-])o1)c1ccccc1-n1cccc1 the results were D3 ag 1.2, D3 antag 4.8, KB-3-1 tox inconclusive, MCF10A rerep 23.1µM*, KB-V1 MDR tox inconclusive and SW480 rerep 2µM*.
`COc1ccccc1N1CCN(CCN2C(=O)C3CCCCN3C2=O)CC1` (stereo not drawn) gave D3 ag -20.7, D3 antag -79.1*, KB-3-1 tox inactive, MCF10A rerep -0.7%, KB-V1 MDR tox inactive and SW480 rerep -3.7%.
COc1ccc(CN(C)CC2CCCN(CCc3ccccc3C)C2)cc1O (stereo not drawn) was read as D3 ag -16.5, D3 antag 14.8, KB-3-1 tox inactive, MCF10A rerep 7.1%, KB-V1 MDR tox inactive and SW480 rerep 15.9%.
COC(=O)N/N=C/c1cc(Cl)cc(Cl)c1OCc1ccc(F)cc1 was read as D3 ag -12.4, D3 antag 7.1, KB-3-1 tox inactive, MCF10A rerep 0.1%, KB-V1 MDR tox 23.1µM* and SW480 rerep inconclusive.

From PubChem BioAssay
